The results in this text go back to the supplement of paper PMC7866885, “A novel bicyclic 2,4-diaminopyrimidine inhibitor of Streptococcus suis dihydrofolate reductase” (PeerJ, 2021).

± gives the standard deviation.

The first experiment has as its system Streptococcus suis HE06. The experiment in a line: percent growth relative to DMSO control; higher = less growth inhibition. The conditions noted are these: 10 µM; incubation time 18 h. On the procedure:
(§1)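 CLSI broth microdilution: 5x10^4 CFU of Streptococcus suis (strain P1/7 or HE06) incubated with 10 µM Pathogen Box compound in cation-adjusted Mueller Hinton broth, 37 °C, 5% CO2, 18 h. Growth read as OD600 and expressed as percent of the DMSO-treated control (100%); mean ± SD of three independent experiments.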
`N#Cc1ccc(-c2ccc(OCC(N)=O)cc2)cc1` came in with a percent growth of 91.4 ± 11%.

For the compound `CC(C)NCC(=O)Nc1cccc(C(=O)Nc2cccc(C(F)(F)F)c2)c1`, the percent growth came out at 104 ± 4.8%.

`COc1ccc(OC(C)C(=O)Nc2ccc(Cl)cc2C)cc1` (configuration not stated) returned a percent growth of 107 ± 13%. Same read-out and setting: the value for `CC(C)c1ncc(-c2ccncc2)c([C@H]2CC[C@H](CNC(=O)c3cccnc3)CC2)n1` was 82.4 ± 8.9%; that for `O=C(NCc1nnc2n1CCCCC2)c1ccc(-c2ccc(F)cc2)o1` was 82.7 ± 15%; that for `O=C(Nc1nc(-c2ccccn2)cs1)c1cncn1-c1ccccc1` was 13.4 ± 19%. Same read-out and setting: the figure for `NCCC(O)C(=O)N[C@@H]1C[C@H](N)[C@@H](OC2O[C@H](CN)[C@@H](O)[C@H](O)[C@H]2O)[C@H](O)C1OC1O[C@H](CO)[C@@H](O)[C@H](N)[C@H]1O` (some centres not stated) is 104 ± 4.8%. Still for that read-out and setting: the value for `CCCS(=O)(=O)N1CCC(CO)(Cc2ccccc2C(F)(F)F)CC1` was 99.2 ± 19%; that for `Cc1ccc2[nH]c3c(NCCN(C)C)ncnc3c2c1` was 96.1 ± 12%; that for `COc1ccc(N(CCc2cccc(C)n2)C(C)=O)cc1` was 112 ± 54%. `Clc1ccc(-n2cc(COc3ccnc4ccccc34)nn2)cc1`: the percent growth was 84.2 ± 6%. On the same count and under the same terms, the value for `CCc1nc2ccc(C(=O)NCc3ccc4c(c3)OCO4)cn2c1N(C)Cc1cccs1` was 122 ± 67%; that for `C[C@@H]1[C@H](O)[C@@H](C)/C=C/C=C/C=C/C=C/C=C/C=C/C=C/[C@H](O[C@@H]2O[C@H](C)[C@@H](O)[C@H](N)[C@@H]2O)C[C@@H]2O[C@](O)(C[C@@H](O)C[C@@H](O)[C@H](O)CC[C@@H](O)C[C@@H](O)CC(=O)O[C@H]1C)C[C@H](O)[C@H]2C(=O)O` was 97.2 ± 8.6%. On the same count and under the same terms, the value for `O=C(Nc1cnc2ccccc2c1)c1cccc(-n2cnnn2)c1` was 110 ± 2.4%.

`Cc1cc(C)n2nc(C(=O)Nc3cc(C(F)(F)F)ccc3N3CCOCC3)nc2n1` came in with a percent growth of 240 ± 280%.

As for `Nc1ccc(C(=O)Nc2ccc(-c3nc4ccccc4o3)cc2)cc1`, the percent growth turned out to be 105 ± 4.4%.

`CCCn1c(CNc2ccccc2O)nc2ccccc21`: the percent growth is 62.6 ± 7.6%.

Take `O=C(NCCN1CCCC1)c1cc(NCCCCN2CCC(F)(F)CC2)nc2ccc(Cl)cc12`: the percent growth amounted to 93 ± 6.6%. As to `Cc1cc(C)c2cc(C(=O)NC3CCCCCCC3)[nH]c2c1`, the percent growth is 90.5 ± 14%.

`FC(F)(F)c1cccc(-c2nc3c(NCc4ccncc4)nccc3[nH]2)c1` had a percent growth of 90.4 ± 20%. The same measure, in the same setting: the figure for `N#Cc1nc(-c2ccccc2)oc1S(=O)(=O)c1ccc(Cl)cc1` is 96.9 ± 9.2%; for `c1ccc(Oc2ccc(-c3cc(CN4CCOCC4)[nH]n3)cc2)cc1` it is 90.8 ± 3.9%; for `CN1CCCC1CCO[C@](C)(c1ccccc1)c1ccc(Cl)cc1` (some centres not stated) it is 86.3 ± 9.2%.

The compound `COc1cc(C(F)(F)F)nc2ccc(C)c(N)c12` had a percent growth of 101 ± 4.2%. Still for that read-out and setting: the value for `Cc1nn2c(=O)c3c([nH]c2c1-c1ccc(Cl)cc1)CCCC3` was 0.386 ± 8.7%; that for `O=C(Nc1nnc(-c2ccc(Cl)cc2)o1)c1cccc(C(F)(F)F)c1` was 0%.

In turn, `FC(F)(F)c1nnc2ccc(Cl)nn12` showed a percent growth of 74.8 ± 22%. The compound `O=C(NCCc1ccccc1)c1cc(-c2cccnc2)cnc1NCC1CC1` came in with a percent growth of 88.2 ± 20%. Still for that read-out and setting: the figure for `COc1ccc(Cl)cc1NC(=O)CN(C)C(=O)c1cnn(-c2ccccc2)n1` is 79.4 ± 7.2%; for `NCC(=O)N1CCn2c(nc(-c3ccccc3)c2Nc2ccc3c(c2)OCO3)C1` it is 97.6 ± 33%. Still for that read-out and setting: the figure for `CNC(=O)C1Cc2ccccc2N1C(=O)Cc1ccc(F)cc1` (configuration not stated) is 96.6 ± 1.8%; for `Cn1c(=O)c2c(S(C)(=O)=O)snc2n(C)c1=O` it is 40.1 ± 32%. Same read-out and setting: the figure for `Cc1ccc(C(=O)Nc2ccc(S(=O)(=O)O)c3cc(S(=O)(=O)O)cc(S(=O)(=O)O)c23)cc1NC(=O)c1cccc(NC(=O)Nc2cccc(C(=O)Nc3cc(C(=O)Nc4ccc(S(=O)(=O)O)c5cc(S(=O)(=O)O)cc(S(=O)(=O)O)c45)ccc3C)c2)c1` is 78.7 ± 8.8%; for `Nc1ncc(-c2cn[nH]c2)cc1-c1nc2cc(Cl)cnc2[nH]1` it is 90.8 ± 5.4%.

`CN(C)CCNC(=O)N1CCCN(c2ncnc3cc(-c4ccccc4)sc23)CC1` returned a percent growth of 92.9 ± 31%. Same read-out and setting: the value for `O=C(NC1CC1)c1ccc(N2CCC(Cc3ccccc3)CC2)nc1` was 91.7 ± 9.1%.

As for `Cc1cc(Nc2ccc(C(F)(F)F)cc2)n2ccnc2n1`, the percent growth turned out to be 113 ± 12%. On the same count and under the same terms, the value for `CC(C)(C)c1cnc(NC(=O)c2ccccc2O)s1` was 19.7 ± 28%. For the compound `CCOc1ccc2cc(-c3nn(CC4CCN(C)CC4)c4ncnc(N)c34)ccc2c1`, the percent growth is 97 ± 13%.

A further experiment deals with Streptococcus suis P1/7. The experiment is described as above. To be noted: 10 µM; incubation time 18 h. The method, then: as §1
In turn, `N#Cc1ccc(-c2ccc(OCC(N)=O)cc2)cc1` yielded a percent growth of 94.4 ± 35%.

`COc1ccc(OC(C)C(=O)Nc2ccc(Cl)cc2C)cc1` (configuration not stated): the percent growth stood at 82.7 ± 6.3%. Same read-out and setting: the value for `CC(C)c1ncc(-c2ccncc2)c([C@H]2CC[C@H](CNC(=O)c3cccnc3)CC2)n1` was 125 ± 64%; that for `O=C(NCc1nnc2n1CCCCC2)c1ccc(-c2ccc(F)cc2)o1` was 106 ± 42%; that for `O=C(Nc1nc(-c2ccccn2)cs1)c1cncn1-c1ccccc1` was 5.15 ± 6.6%. On the same count and under the same terms, the figure for `NCCC(O)C(=O)N[C@@H]1C[C@H](N)[C@@H](OC2O[C@H](CN)[C@@H](O)[C@H](O)[C@H]2O)[C@H](O)C1OC1O[C@H](CO)[C@@H](O)[C@H](N)[C@H]1O` (some centres not stated) is 87.5 ± 38%.

In turn, `CCCS(=O)(=O)N1CCC(CO)(Cc2ccccc2C(F)(F)F)CC1` showed a percent growth of 82.4 ± 27%.

In the case of `Cc1ccc2[nH]c3c(NCCN(C)C)ncnc3c2c1`, the percent growth turned out to be 172 ± 110%.

`COc1ccc(N(CCc2cccc(C)n2)C(C)=O)cc1` gave a percent growth of 62.6 ± 12%. On to `Clc1ccc(-n2cc(COc3ccnc4ccccc34)nn2)cc1`, for which the percent growth is 77.9 ± 13%. For the compound `CCc1nc2ccc(C(=O)NCc3ccc4c(c3)OCO4)cn2c1N(C)Cc1cccs1`, the percent growth was 72.9 ± 11%. The same measure, in the same setting: the value for `C[C@@H]1[C@H](O)[C@@H](C)/C=C/C=C/C=C/C=C/C=C/C=C/C=C/[C@H](O[C@@H]2O[C@H](C)[C@@H](O)[C@H](N)[C@@H]2O)C[C@@H]2O[C@](O)(C[C@@H](O)C[C@@H](O)[C@H](O)CC[C@@H](O)C[C@@H](O)CC(=O)O[C@H]1C)C[C@H](O)[C@H]2C(=O)O` was 92.3 ± 14%. Consider `Cc1cc(C)n2nc(C(=O)Nc3cc(C(F)(F)F)ccc3N3CCOCC3)nc2n1`, for which the percent growth stood at 81.4 ± 16%.

`Nc1ccc(C(=O)Nc2ccc(-c3nc4ccccc4o3)cc2)cc1` had a percent growth of 92.6 ± 17%. Still for that read-out and setting: the value for `CCCn1c(CNc2ccccc2O)nc2ccccc21` was 82.1 ± 38%; that for `O=C(NCCN1CCCC1)c1cc(NCCCCN2CCC(F)(F)CC2)nc2ccc(Cl)cc12` was 79.3 ± 14%; that for `Cc1cc(C)c2cc(C(=O)NC3CCCCCCC3)[nH]c2c1` was 90.1 ± 32%. The same measure, in the same setting: the figure for `N#Cc1nc(-c2ccccc2)oc1S(=O)(=O)c1ccc(Cl)cc1` is 85.2 ± 19%; for `c1ccc(Oc2ccc(-c3cc(CN4CCOCC4)[nH]n3)cc2)cc1` it is 95.7 ± 15%; for `CN1CCCC1CCO[C@](C)(c1ccccc1)c1ccc(Cl)cc1` (some centres not stated) it is 78.1 ± 43%. Still for that read-out and setting: the value for `Cc1nn2c(=O)c3c([nH]c2c1-c1ccc(Cl)cc1)CCCC3` was 12.7 ± 22%; that for `O=C(Nc1nnc(-c2ccc(Cl)cc2)o1)c1cccc(C(F)(F)F)c1` was 2.91 ± 3.9%. For `FC(F)(F)c1nnc2ccc(Cl)nn12`, the percent growth is 85 ± 18%. The same measure, in the same setting: the figure for `O=C(NCCc1ccccc1)c1cc(-c2cccnc2)cnc1NCC1CC1` is 59.7 ± 23%. On the same count and under the same terms, the value for `COc1ccc(Cl)cc1NC(=O)CN(C)C(=O)c1cnn(-c2ccccc2)n1` was 80.3 ± 29%. `NCC(=O)N1CCn2c(nc(-c3ccccc3)c2Nc2ccc3c(c2)OCO3)C1` showed a percent growth of 71.3 ± 25%. Still for that read-out and setting: the value for `CNC(=O)C1Cc2ccccc2N1C(=O)Cc1ccc(F)cc1` (configuration not stated) was 94.5 ± 32%. On the same count and under the same terms, the value for `Cn1c(=O)c2c(S(C)(=O)=O)snc2n(C)c1=O` was 93 ± 120%; that for `Cc1ccc(C(=O)Nc2ccc(S(=O)(=O)O)c3cc(S(=O)(=O)O)cc(S(=O)(=O)O)c23)cc1NC(=O)c1cccc(NC(=O)Nc2cccc(C(=O)Nc3cc(C(=O)Nc4ccc(S(=O)(=O)O)c5cc(S(=O)(=O)O)cc(S(=O)(=O)O)c45)ccc3C)c2)c1` was 85.9 ± 15%.

As to `Nc1ncc(-c2cn[nH]c2)cc1-c1nc2cc(Cl)cnc2[nH]1`, the percent growth is 74 ± 15%. For the compound `CN(C)CCNC(=O)N1CCCN(c2ncnc3cc(-c4ccccc4)sc23)CC1`, the percent growth was 72.1 ± 3.5%.

The compound `O=C(NC1CC1)c1ccc(N2CCC(Cc3ccccc3)CC2)nc1` came in with a percent growth of 108 ± 16%. Same read-out and setting: the value for `CCOc1ccc2cc(-c3nn(CC4CCN(C)CC4)c4ncnc(N)c34)ccc2c1` was 99.3 ± 11%.
